Experimental data from PubChem BioAssay (Tox21).
Where “and” joins values, the source holds several entries; their conditions need not be identical. Equal entries are not always repeated. Results filed as inconclusive are left out. A call without a number means that no potency is given here. More than one record can exist for a structure, and the calls need not agree. Calls of active or inactive are those of the source. The call rests on the fitted dose curve; in most records, active means well fitted curve in the direction sought with a large enough effect in the repeat runs; inconclusive means weak or mixed curves; inactive means no such curve, though single readings can be large; an effect the other way counts as inactive or inconclusive.

Experiments:
[1] = qHTS RealTime-Glo MT Cell Viability Assay in HepG2 cells - 40 hour (AID 1224870); further: nearly all actives have a fitted effect of over 50% in size; further: potency means the concentration at half of the fitted maximal effect
Summary of the method: (§1)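 HepG2 cells (600/well) mixed with RealTime-Glo MT reagent, settled 5 h at 37 C/5% CO2 before compound addition. Nonlytic NanoLuc luminescence from viable-cell prosubstrate reduction read repeatedly during 40 h treatment at 37 C.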

[2] = A CellTox Green Cytotoxicity Assay to monitor cytotoxicity in HEK293 cells - 40 hour (AID 1224871); further: nearly all actives have a fitted effect of over 45% in size; further: potency means the concentration at half of the fitted maximal effect
Summary of the method: (§2)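 Fluorescence intensity, read at 0, 8, 16, 24, 32 and 40 h of compound treatment, reflected dye binding to DNA of dead HEK293 cells; compounds (23 nL, DMSO) were added 5 h after plating cells with reagent.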

[3] = qHTS RealTime-Glo MT Cell Viability Assay in HEK293 cells - 16 hour (AID 1224872); further: nearly all actives have a fitted effect of over 50% in size; further: potency means the concentration at half of the fitted maximal effect
Summary of the method: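 Luminescence generated by NanoLuc from substrate produced by living HEK293 cells served as the viability signal. Each value reflects the reading at its stated time point during continuous 40 h compound exposure at 37 C.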

[4] = qHTS RealTime-Glo MT Cell Viability Assay in HepG2 cells - 8 hour (AID 1224873); further: nearly all actives have a fitted effect of over 55% in size; further: potency means the concentration at half of the fitted maximal effect
Summary of the method: as §1

[5] = qHTS RealTime-Glo MT Cell Viability Assay in HEK293 cells - 40 hour (AID 1224874); conditions: RealTime-Glo luminescence; max response: stronger effect = lower value; further: nearly all actives have a fitted effect of over 50% in size; further: potency means the concentration at half of the fitted maximal effect
Summary of the method: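 Viable HEK293 cells reduce a cell-permeant prosubstrate; the product diffuses out and is consumed by NanoLuc in the medium to give light. Compounds went in after a 5 h incubation and plates were read over the treatment course.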

[6] = A CellTox Green Cytotoxicity Assay to monitor cytotoxicity in HEK293 cells - 24 hour (AID 1224875); further: series mostly up to about 77 µM; nearly all actives have a fitted effect of over 45% in size
Summary of the method: as §2

[7] = A CellTox Green Cytotoxicity Assay to monitor cytotoxicity in HepG2 cells - 16 hour (AID 1224876); further: nearly all actives have a fitted effect of over 45% in size; further: potency means the concentration at half of the fitted maximal effect
Summary of the method: (§3)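 Using 1536-well format, dye-containing HepG2 suspension was seeded, allowed 5 h at 37 C/5% CO2, dosed by pintool with compounds, positive and negative controls, and imaged for fluorescence across 40 h.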

[8] = qHTS RealTime-Glo MT Cell Viability Assay in HepG2 cells - 32 hour (AID 1224877); further: nearly all actives have a fitted effect of over 55% in size; further: potency means the concentration at half of the fitted maximal effect
Summary of the method: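 Tox21 10K library screened in qHTS format on HepG2 cells carrying RealTime-Glo reagents. Compounds were added after a 5 h preincubation, and the luminescent signal from continuous culture was measured repeatedly during 40 h treatment.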

[9] = A CellTox Green Cytotoxicity Assay to monitor cytotoxicity in HepG2 cells - 24 hour (AID 1224878); further: nearly all actives have a fitted effect of over 45% in size; further: potency means the concentration at half of the fitted maximal effect
Summary of the method: as §3

[10] = A CellTox Green Cytotoxicity Assay to monitor cytotoxicity in HepG2 cells - 40 hour (AID 1224879); further: nearly all actives have a fitted effect of over 40% in size; further: potency means the concentration at half of the fitted maximal effect
Summary of the method: as §3

Row | SMILES | Potency [1] | Potency [2] | Potency [3] | Potency [4] | max response [5] | Potency [6] | Potency [7] | Potency [8] | Potency [9] | Potency [10] | Potency [5]
1 | NS(=O)(=O)c1cc2c(cc1Cl)NC=NS2(=O)=O | inactive | inactive | inactive | inactive | 7.37% (inactive) and 0.52% (inactive) | inactive | inactive | inactive | inactive | inactive | 
2 | O=C(c1cc(O)c(O)c(O)c1)c1ccc(O)c(O)c1O | inactive | inactive | inactive | inactive | -21.1% (inactive) and -21.4% (inactive) and -9.65% (inactive) | inactive | inactive | inactive | inactive | inactive | 
3 | Cc1cc(=O)[nH]c(C(C)C)n1 | inactive | inactive | inactive | inactive | 1.9% (inactive) and -0.481% (inactive) | inactive | inactive | inactive | inactive | inactive | 
4 | S=c1nc[nH]c2nc[nH]c12 | inactive | inactive | inactive | inactive |  | inactive | inactive | inactive | inactive | inactive | 16.9 µM (active)
5 | COCC(=O)O | inactive | inactive | inactive | inactive | 0.194% (inactive) and 4.44% (inactive) | inactive | inactive | inactive | inactive | inactive | 
6 | O=Nc1ccc(O)cc1 | inactive | inactive | inactive | inactive | 2.25% (inactive) | inactive | inactive | inactive | inactive | inactive | 
7 | O=C(O)c1ccc([N+](=O)[O-])cc1 | inactive | inactive | inactive | inactive | 2.62% (inactive) and 0.789% (inactive) | inactive | inactive | inactive | inactive | inactive | 
8 | CS(=O)(=O)Nc1ccc([N+](=O)[O-])cc1Oc1ccccc1 | inactive | inactive | inactive | inactive | -6.51% (inactive) and 1.07% (inactive) | inactive | inactive | inactive | inactive | inactive | 
9 | Oc1ccc(OCc2ccccc2)cc1 | inactive | inactive | 957 nM (active) and inactive | inactive | -10.3% (inactive) | inactive | inactive | inactive | inactive | inactive | 1.2 µM (active)
10 | c1ccc2ccccc2c1 | inactive | inactive | inactive | inactive | 0.777% (inactive) and 7.95% (inactive) | inactive | inactive | inactive | inactive | inactive | 
11 | CCCCOCCO | inactive | inactive | inactive | inactive | 3.58% (inactive) and 5.47% (inactive) | inactive | inactive | inactive | inactive | inactive | 
12 | Cc1cc(Cc2ccc(N)c(C)c2)ccc1N | inactive | inactive | inactive | inactive | -20.5% (inactive) and -29% (inactive) | inactive | inactive | inactive | inactive | inactive | 
13 | CCCCC(CC)COC(=O)CCCCCCCC(=O)OCC(CC)CCCC (configuration not stated) | inactive | 49 µM (active) and inactive | 24.5 µM (active) and inactive | inactive | 4.32% (inactive) |  | 49 µM (active) | inactive | 49 µM (active) | 43.6 µM (active) | 4.9 µM (active)
14 | Cc1ccc(N)c(S(=O)(=O)O)c1 | inactive | inactive | inactive | inactive | -4.11% (inactive) and 2.65% (inactive) | inactive | inactive | inactive | inactive | inactive | 
15 | O=C(Cl)c1c(Cl)c(Cl)c(C(=O)Cl)c(Cl)c1Cl | inactive | inactive | inactive | inactive | 8.71% (inactive) and 13.6% (inactive) | inactive | inactive | inactive | inactive | inactive | 
16 | Cc1cc(O)cc(C)c1Cl | inactive | inactive | inactive | inactive | -8.32% (inactive) and -0.996% (inactive) | inactive | inactive | inactive | inactive | inactive | 
17 | OCC1CCCO1 (configuration not stated) | inactive | inactive | inactive | inactive | 1.79% (inactive) and -10.7% (inactive) | inactive | inactive | inactive | inactive | inactive | 
18 | Clc1cc(Cl)c(Cl)cc1Cl | inactive | inactive | inactive | inactive | 4.68% (inactive) and 15.5% (inactive) | inactive | inactive | inactive | inactive | inactive | 
19 | O=[N+]([O-])c1cc(N(CCO)CCO)ccc1NCCO | inactive | inactive | inactive | inactive | 0.623% (inactive) and 8.81% (inactive) | inactive | inactive | inactive | inactive | inactive | 

Row | SMILES | Potency [1] | Potency [2] | Potency [3] | Potency [4] | max response [5] | Potency [6] | Potency [7] | Potency [8] | Potency [9] | Potency [10] | Potency [5]
20 | CC[Si](OC(C)=O)(OC(C)=O)OC(C)=O | inactive | inactive | inactive | inactive | 13.5% (inactive) and 2.5% (inactive) | inactive | inactive | inactive | inactive | inactive | 
21 | CC(C)(C)C1CCC(O)CC1 (configuration not stated) | inactive | inactive | inactive | inactive | -21.7% (inactive) and -6.15% (inactive) | inactive | inactive | inactive | inactive | inactive | 
22 | CCCCCCCCCCCCN | inactive and 34.7 µM (active) | inactive and 49 µM (active) | inactive and 38.9 µM (active) | inactive and 21.9 µM (active) | 3.89% (inactive) and -9.66% (inactive) |  | inactive and 19.5 µM (active) | inactive and 24.5 µM (active) | inactive and 19.5 µM (active) | inactive and 21.9 µM (active) | 43.6 µM (active)
23 | CCCCCCCCCCCCOCC1CO1 (configuration not stated) | inactive | inactive | inactive | inactive | -10.9% (inactive) and -25.4% (inactive) | inactive | inactive | inactive | inactive | inactive | 
24 | CS(=O)(=O)c1ccc([C@@H](O)[C@@H](CO)NC(=O)C(Cl)Cl)cc1 | inactive | inactive | inactive | inactive | 13.1% (inactive) and 7.93% (inactive) | inactive | inactive | inactive | inactive | inactive | 
25 | CCC(=O)O | inactive | inactive | inactive | inactive | 12.8% (inactive) and 8.4% (inactive) and 13% (inactive) | inactive | inactive | inactive | inactive | inactive | 
26 | CCCCNC(N)=O | inactive | inactive | inactive | inactive | 5.63% (inactive) and 4.35% (inactive) | inactive | inactive | inactive | inactive | inactive | 
27 | O=C(c1ccc(O)cc1)c1ccc(O)cc1O | inactive | inactive | inactive | inactive | -21.4% (inactive) | inactive | inactive | inactive | inactive | inactive | 
28 | C=C(C)C(=O)OCCCCCC | inactive | inactive | inactive | inactive | 7.72% (inactive) and -0.816% (inactive) | inactive | inactive | inactive | inactive | inactive | 
29 | COC(=O)c1ccccc1O | inactive | inactive | inactive | inactive | -1.26% (inactive) and 16.9% (inactive) | inactive | inactive | inactive | inactive | inactive | 
30 | CC1=CC[C@H]2C[C@@H]1C2(C)C | inactive | inactive | inactive | inactive | 0.867% (inactive) and -1.12% (inactive) | inactive | inactive | inactive | inactive | inactive | 
31 | CCCCCCCCC | inactive | inactive | inactive | inactive | 9.17% (inactive) and -1.35% (inactive) | inactive | inactive | inactive | inactive | inactive | 
32 | CCCCCCC(C)(C)S | inactive | inactive | inactive | inactive | 2.32% (inactive) and -0.908% (inactive) | inactive | inactive | inactive | inactive | inactive | 
33 | O=C1CCCCC1 | inactive | inactive | inactive | inactive | 4.63% (inactive) and 22.1% (inactive) | inactive | inactive | inactive | inactive | inactive | 
34 | C=C(C#N)C(=O)OCC | inactive | inactive | inactive | inactive | -3.09% (inactive) and 0.0188% (inactive) | inactive | inactive | inactive | inactive | inactive | 
35 | COC(=O)c1ccc(C(=O)OC)cc1 | inactive | 15.7 µM (active) and inactive | 35.1 µM (active) and inactive | inactive | 0.23% (inactive) | inactive | inactive | inactive | 22.2 µM (active) and inactive | 22.2 µM (active) and inactive | 35.1 µM (active)
36 | CC(C)Cc1ccccc1 | inactive | inactive | inactive | inactive | 14.2% (inactive) and -0.413% (inactive) | inactive | inactive | inactive | inactive | inactive | 
37 | CC1(C)O[C@@H]2C[C@H]3[C@@H]4C[C@H](F)C5=CC(=O)CC[C@]5(C)[C@H]4[C@@H](O)C[C@]3(C)[C@]2(C(=O)CO)O1 | inactive | inactive | inactive | inactive | -22.4% (inactive) and 2.26% (inactive) | inactive | 49 µM (active) and inactive | inactive | 49 µM (active) and inactive | 43.6 µM (active) and inactive | 
